PubChem BioAssay (NCATS)
Inconclusive results are not listed. Activity calls are given as the source filed them. Calls come from the whole dose curve; as a rule, active = well fitted cell-killing curve with a large enough effect; inconclusive = small, poorly fitted or top-dose-only effect, or effect the other way; inactive = flat fitted curve, though single readings scatter.

Assays:
Assay in all cases: Primary qHTS to identify gynecologic anti-cancer compounds using libraries of approved drugs and bioactive compounds (AID 1345084); note: nearly all actives have a fitted effect of over 55% in size
C33A = details: Gynecologic cancer cell panel viability, ATPlite luminescence, 48 h; series mostly up to 57.5 µM
How it was run: (§1)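 ATP-based viability (ATPlite), 1,000 cells/well, 16 h pre-incubation, 48 h compound at 37 C, 5% CO2, 15 min RT before read.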

CAOV3 = details: Gynecologic cancer cell panel viability, ATPlite luminescence, 48 h; series mostly up to 57.5 µM
How it was run: as §1

CASKI = details: Gynecologic cancer cell panel viability, ATPlite luminescence, 48 h; series mostly up to 57.5 µM
How it was run: as §1

Es-2 = details: Gynecologic cancer cell panel viability, ATPlite luminescence, 48 h; series mostly up to 57.5 µM
How it was run: as §1

HeLa = details: Gynecologic cancer cell panel viability, ATPlite luminescence, 48 h; series mostly up to 57.5 µM
How it was run: as §1

Hek293T = details: Gynecologic cancer cell panel viability, ATPlite luminescence, 48 h, control line for the selectivity index; series mostly up to 57.5 µM
How it was run: as §1

JEG-3 = details: Gynecologic cancer cell panel viability, ATPlite luminescence, 48 h; series mostly up to 57.5 µM
How it was run: as §1

OV90 = details: Gynecologic cancer cell panel viability, ATPlite luminescence, 48 h; series mostly up to 57.5 µM
How it was run: as §1

PA-1 = details: Gynecologic cancer cell panel viability, ATPlite luminescence, 48 h; series mostly up to 57.5 µM
How it was run: as §1

SKOV3 = details: Gynecologic cancer cell panel viability, ATPlite luminescence, 48 h; series mostly up to 57.5 µM
How it was run: as §1

Tov-21-G = details: Gynecologic cancer cell panel viability, ATPlite luminescence, 48 h; series mostly up to 57.5 µM
How it was run: as §1

Tov112D = details: Gynecologic cancer cell panel viability, ATPlite luminescence, 48 h; series mostly up to 57.5 µM
How it was run: as §1

Measured: Potency

COc1ccc(CCO[C@@H]2O[C@H](CO[C@@H]3OC[C@H](O)[C@H](O)[C@H]3O)[C@@H](O)[C@H](O)[C@H]2O)cc1
inactive: all assays above

COC(=O)[C@@H](O)[C@H]1[C@@]2(C)CC3(O)[C@@H](C(=O)[C@H]2O)[C@]24O[C@]25CC(=O)O[C@@H](c2ccoc2)[C@]5(C)CCC4[C@]13C (some centres not stated)
inactive: all assays above

CC1(C)CC2C=C(C(=O)O)C3COC(=O)C(O)(CO)C23C1 (configuration not stated)
inactive: all assays above

C[C@@H]1C(=O)O[C@H]2[C@@H](O)C34[C@H]5C[C@@H](C(C)(C)C)C36[C@@H](OC(=O)[C@@H]6O)O[C@@]4(C(=O)O5)[C@@]12O (some centres not stated)
inactive: all assays above

O=C1C=CC(O)(/C=C/C(=O)OC[C@H]2O[C@@H](Oc3ccc(O)cc3)[C@H](O)[C@@H](O)[C@@H]2O)C=C1
inactive: all assays above

C[C@H]1CC[C@@]2(OC1)O[C@H]1CC3C4CC[C@H]5C[C@@H](O)[C@H](O)C[C@]5(C)C4=CC(=O)[C@]3(C)[C@H]1[C@@H]2C (some centres not stated)
inactive: all assays above

O=C(CCCCN1CCOCC1)Nc1ccc(-c2cccnc2)cc1
inactive: all assays above

CC(C)(C)NCCCNC(=O)c1cccc(Br)c1
inactive: all assays above

C=CCC1=C[C@]2(OC)[C@H](C)[C@@H](c3ccc(O)c(OC)c3)O[C@]2(OC)CC1=O
inactive: all assays above

CCOC(=O)c1sc(NC(=O)[C@H](C(C)C)n2c(=O)[nH]c3ccccc3c2=O)nc1C
inactive: all assays above

CC[C@@](C)(Nc1ccnc(-c2c[nH]c3ncccc23)n1)C(=O)NCC(F)(F)F
inactive: all assays above

C=C1OC2CC(C(=O)O)C=CC2NC1=O (configuration not stated)
inactive: all assays above

c1ccc(-c2ncc(CN3CCN(c4ncccn4)CC3)[nH]2)cc1
inactive: all assays above

Cc1[nH]c2ccccc2c1CCNC(=O)c1ccccc1F
inactive: all assays above

C=CC1(C)C=C2CCC3C(C)(C)C(O[C@@H]4O[C@@H](CO)[C@H](O)[C@H]4O)CCC3(C)C2CC1O[C@@H]1O[C@H](C)[C@H](O)[C@H](O)[C@H]1O (some centres not stated)
inactive: all assays above

COC(=O)c1ccccc1O[C@@H]1O[C@H](CO)[C@@H](O)[C@H](O)[C@H]1O[C@@H]1O[C@@H](C)[C@H](O)[C@@H](O)[C@H]1O
inactive: all assays above
